An excerpt weighted towards active compounds, which were near 15% of everything screened.
Pf growth 96h: Primary qHTS for delayed death inhibitors of the malarial parasite plastid, 96 hour incubation | P. falciparum luciferase reporter growth, 96 h | Potency, µM (doses to about 28.7 µM), without a hit: top-dose activity change, negative = inhibition, usual class: inhibitors | 320,000 compounds, 6.9% hits | AID 504834, 2011; note: potency is the fitted concentration of half-maximal effect; % is set by controls: 0 for no effect and ±100 for the full control effect
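Luminescence readout: decreased luciferase signal marks inhibited growth of reporter-expressing P. falciparum in infected red cells (2% hematocrit, 0.05% parasitemia final), exposed to compound two generations (96 h, 37 C, 5% CO2).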
HCV inhibitor: qHTS Assay for Inhibitors of Hepatitis C Virus (HCV) | Huh7.5.1 HCVcc-Cre infection, luciferase reporter, 44 h | Potency, µM (highest dose often 41.8 µM), for the others: top-dose activity change, negative = inhibition, usual class: inhibitors | 340,000 compounds, 3.4% hits | AID 651820, 2012; note: potency is the fitted concentration of half-maximal effect; % is set by controls: 0 for no effect and ±100 for the full control effect
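A cell-based infection assay in which seeded cells (1,000 per well) receive test compound after 4 h, are inoculated with HCVcc-Cre at approximately 0.5 moi, and are incubated 44 h before luminescence detection.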
SARS PLpro yeast: qHTS of Yeast-based Assay for SARS-CoV PLP. S. cerevisiae expressing SARS-CoV PLpro, growth rescue. 330,000 compounds, 0.19% hits. Potency, µM (doses to about 32.9 µM), for inactives: top-dose activity, positive = growth rescue, hits mostly activators; calls by dose curve; note: potency is the fitted concentration of half-maximal effect; 0% is about no effect; nearly all actives have a fitted effect of over 55% in size
Sm TGR inh: qHTS Assay for the Inhibitors of Schistosoma Mansoni Peroxiredoxins; Schistosoma mansoni thioredoxin glutathione reductase (TGR), Q962Y6; purified TGR, DTNB reduction, TNB absorbance 405 nm; Potency, µM (series often up to 114 µM), without a hit: top-dose activity change, negative = inhibition, most hits filed as inhibitors; 360,000 compounds, 3% hits; AID 485364, 2010; note: potency is the fitted concentration of half-maximal effect; % is set by controls: 0 for no effect and ±100 for the full control effect; nearly all actives have a fitted effect of over 60% in size
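First, TGR (20 nM dispensed) and NADPH were mixed with compound. Second, a 15 min room-temperature incubation followed. Third, further NADPH and then DTNB were added to start the reaction. Finally, TNB absorbance was monitored kinetically.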
Pf growth 48h: Primary qHTS for delayed death inhibitors of the malarial parasite plastid, 48 hour incubation; P. falciparum luciferase growth in erythrocytes, 48 h; Potency, µM (series often up to 28.7 µM), without a hit: at the top dose activity change, negative = inhibition, usual class: inhibitors; 310,000 compounds, 5.9% hits; note: potency is the fitted concentration of half-maximal effect; % is set by controls: 0 for no effect and ±100 for the full control effect
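Erythrocytes infected with P. falciparum carrying an integrated firefly luciferase reporter (2% hematocrit, 0.1% parasitemia final) were exposed to compounds in RPMI 1640 with 0.5% Albumax at 37 C, 5% CO2. Growth inhibition was scored as reduced luminescence.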
HCMV inh: qHTS Assay for inhibitors of the human cytomegalovirus (HCMV) | HFF cells, HCMV-luciferase reporter, 72 h; stronger effect = lower value | activity change, negative = inhibition, % at 57.5 µM | 410,000 compounds, 4.5% hits; in the data active = activity change below about -60%; inconclusive = no clear call, values can overlap the other calls; inactive = above about -39%; note: % is set by controls: 0 for no effect and ±100 for the full control effect
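Inhibition of viral replication was scored as loss of reporter luminescence in HFFs infected with HCMV-luciferase (MOI 1 PFU/cell) for 72 h; compounds tested at 2 doses, normalized to buffer and Salinomycin controls.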
* marks the source's active call; other numbers are inactive results; ? = inconclusive; nt = not tested or not shown; [ ] = another dose, or the depositor's remark. Unless noted, calls come from the whole dose curve; as a rule, active = well fitted curve in the direction sought with a large enough effect; inconclusive = small, poorly fitted or top-dose-only effect, or another doubt; inactive = no such curve, though single readings can be large; an effect the other way counts as inactive or inconclusive.

SMILES | Pf growth 96h | HCV inhibitor | SARS PLpro yeast | Sm TGR inh | Pf growth 48h | HCMV inh
CC(C)SCCCCOc1ccc2ccccc2c1 | ? | 3% | 3% | 21% | 89% | 42
CC(=O)c1cccc(NCC(=O)Nc2cc(S(=O)(=O)N3CCCCC3)ccc2C)c1 | 10µM* | 11µM* | -1% | 1% | ? | -35
Cc1nnc(SC(C)C(=O)Nc2ccc(N3CCOCC3)cc2)n1Cc1ccccc1 (stereo not given) | 26% | ? | 1% | -13% | 3% | -9
COc1ccc2c(c1)C(=O)[C@@H](OC(=O)NCc1ccc3c(c1)OCO3)[C@H](c1ccc(OC)c(Br)c1)O2 | ? | -6%[8.37 µM] | -8% | -12% | ? | nt
CN(C)C1=NCCN1CCC1CCCC1 | -18% | 2% | -9% | -20% | -8% | -19
Cc1cccc(NC(=O)CSc2nc3ccc(NC(=O)COc4ccc(Cl)cc4)cc3s2)c1 | nt | nt | nt | -3% | nt | -24
Cc1ccc(S(=O)(=O)c2nc(-c3ccccc3)oc2N2CCC(C(N)=O)CC2)cc1 | 13µM* | 19% | 1% | 14µM* | ? | 70
COc1cc(/C=N/NC(=O)c2ccccc2O)ccc1OCC(=O)Nc1ccccc1 | -23% | -12% | 1% | -11% | ? | 93
Cc1ccc2[nH]c(=O)c(CN(Cc3ccc4c(c3)OCO4)Cc3nnnn3Cc3ccco3)cc2c1 | nt | ? | -3% | ? | ? | -12
COc1ccc(CCn2c(C)cc(C(=O)CSc3nc(N)cc(=O)[nH]3)c2C)cc1 | 9.3µM* | 11µM* | 4% | 0% | ? | -95*
COC(=O)c1ccc(SCC(=O)N2CCC(C)CC2)c([N+](=O)[O-])c1 | ? | 2% | 3% | -16% | 21% | -13
Cc1ccc(NC(=O)CCNC(=O)c2ccc(Br)cc2)cc1S(=O)(=O)N1CCOCC1 | 0% | ? | 6% | -3% | -13% | 30
O=C(O)CCc1ccc(-c2ccc(Br)cc2)o1 | -2% | 13% | -28% | 7.9µM* | 11% | 61
CCOC(=O)c1cccc(NC(=O)C2CCCN(S(=O)(=O)c3c(C)nn(C)c3C)C2)c1 (stereo not given) | 9.3µM* | ? | 12% | 0% | nt | ?
Nc1nc(Nc2cccc(Cl)c2)n[nH]1 | ? | ? | 0% | 46% | 1% | 19
Cc1cc(Nc2ccc(F)cc2)nc(N)n1 | 9.3µM* | -18% | -4% | -23% | ? | -1
CO[C@H]1/C=C/O[C@@]2(C)Oc3c(C)c(O)c4c(O)c(c(C=NN5CCN(C)CC5)c(O)c4c3C2=O)NC(=O)/C(C)=C\C=C\[C@H](C)[C@H](O)[C@@H](C)[C@@H](O)[C@@H](C)[C@H](OC(C)=O)[C@@H]1C | ? | 2% | -3% | -4% | 1.2µM* | 3
CSc1ccc(S(=O)(=O)N2CCC(C(=O)Nc3ccc(C(N)=O)cc3)CC2)cc1 | 4.7µM* | 13% | -14% | -12% | 25% | 11
CCOC(=O)c1ccc(NC(=S)N(CCN(C)C)Cc2cccs2)cc1 | -7% | -26% | -2% | 13% | -24% | -61*
O=C(C1=C[C@H](c2coc3ccccc3c2=O)C[C@H](OCc2ccc(CO)cc2)O1)N1CCN(Cc2ccc3c(c2)OCO3)CC1 | 1.3µM* | 8% | -3% | -17% | 1.5µM* | 0
Cc1cc(C)c(NC(=O)c2c(C)oc3c2C2=NCCN2C=N3)c(C)c1 | nt | nt | nt | -5% | nt | 3
CCCCCCCNC1=CC(=O)CC(c2ccco2)C1 (stereo not given) | 10µM* | -14% | -37% | 0% | 2.3µM* | 19
O=C(Nc1ccc(Cl)c(Cl)c1)Nc1cc(S(=O)(=O)N2CCOCC2)ccc1N1CCCC1 | -2% | ? | ? | 1% | 3% | -68*
N#CC1=C(N)Oc2cc(Nc3ccccc3)ccc2C1c1ccncc1 (stereo not given) | 44% | ? | ? | 5% | ? | 10
O=C(Nc1sc2c(c1C(=O)NCc1cccnc1)CCCC2)c1ccco1 | ? | 7.9µM* | -5% | ? | ? | 39
SMILES | Pf growth 96h | HCV inhibitor | SARS PLpro yeast | Sm TGR inh | Pf growth 48h | HCMV inh
CCCCC(CC)CNC(=O)Cc1ccc(-n2c(=O)[nH]c3ccccc3c2=O)cc1 (stereo not given) | nt | nt | nt | -1% | nt | -9
CC(=O)N(CCCc1ccc(C(C)(C)C)cc1)CCCN(C)C | 7% | 7.9µM* | -8% | 8% | ? | ?
N#Cc1ccc(N/N=C/c2cn(-c3ccccc3)nc2-c2ccccc2)c([N+](=O)[O-])c1 | 0.52µM* | 6% | -6% | -20% | ? | 39
Cc1cccc(OCCSc2nnc(-c3ccoc3C)n2C)c1 | 12µM* | -13% | 4% | 0% | -3% | -14
O=C1COc2ccc(C(=O)COC(=O)c3ccco3)cc2N1 | 56% | 9% | 3% | -28% | ? | -31
CCc1nn2c(=O)cc(COC(=O)c3cc(Cl)c(OC)c(OC)c3)nc2s1 | ? | ? | -3% | -10% | 12µM* | 66
CCc1nc(C(N)=O)c2[nH]c(=O)n(-c3ccc(OC)cc3OC)c2n1 | 54% | 3% | 3% | -2% | 22% | nt
CCc1nc2c(OCc3ccc(F)cc3)cccn2c1N(C)C(=O)c1ccco1 | nt | nt | nt | nt | nt | 16
Cn1cc(C(=O)c2ccccc2)cc1-c1nc2ccccc2n1C | ? | ? | -17% | -8% | -29% | -21
CCCN1C(C(=O)c2ccccc2)=C(OC(=O)C(C)(C)C)c2ccccc2S1(=O)=O | nt | nt | nt | 2% | nt | -89*
CN1CCN(c2oc(-c3ccccc3)nc2S(=O)(=O)c2ccc(Br)cc2)CC1 | 44% | -12% | -4% | -22% | ? | nt
COc1ccccc1CN(Cc1nc2ccccc2c(=O)[nH]1)S(=O)(=O)c1ccc(C)cc1 | nt | -18% | -8% | -15% | 5.9µM* | -99*
CN(C(=O)c1cnc(N2CCOCC2)c2ccccc12)c1ccccc1F | nt | nt | nt | 8% | nt | 4
O=C(NCCN1CCCC1)c1ccc(Cn2c(=S)[nH]c3ccc(Br)cc3c2=O)cc1 | 52% | ? | -3% | -7% | ? | 5
COc1cccc(C(=O)NC(=S)Nc2ccc(N(C)C)cc2)c1 | -19% | -18% | -17% | 16µM* | 143% | 28
O=C(O)c1ccccc1N1C(=O)c2cccc3cccc(c23)C1=O | 8.3µM* | 28% | 0% | 3% | 15% | -15
CCCCn1c(N)c(N(CC(C)C)C(=O)C(C)SCc2nc3sc(C)c(C)c3c(=O)[nH]2)c(=O)[nH]c1=O (stereo not given) | 7% | 17% | 2% | -17% | 12µM* | -19
O=C(CCCCn1c(=O)[nH]c2ccsc2c1=O)N1CCN(c2cccc(Cl)c2)CC1 | nt | nt | nt | -1% | nt | -69*
